Experimental findings from PubChem BioAssay (NCI) are described below.

Structures are written as SMILES. Several values for one entry are separate records, joined by “and”; a condition that tells them apart may be missing. Equal values may be shown once. Compounds without any hit were thinned out: in the full panel of roughly 83,000, 20% have a hit.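 96-well plates, one dose, 48 hours. Percent growth reported; active if below 10.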 Activity calls are given as the source filed them.

Common to all, as to assay: NCI-60 one-dose screen, 48 h (100 = growth as untreated, 0 = no growth, -100 = all killed)
Settings in all cases: 10 µM unless noted

Experiment [1] has as its system OVCAR-8 ovarian.
Experiment [2] concerns OVCAR-5 ovarian.
Experiment [3] deals with OVCAR-4 ovarian.
The test system of experiment [4] is IGROV1 ovarian.
In experiment [5] the test system is OVCAR-3 ovarian.
For experiment [6], the system named is HS 578T breast.
The test system of experiment [7] is NCI/ADR-RES ovarian.
Experiment [8] relates to T-47D breast.
Experiment [9] deals with MDA-MB-435 melanoma.
The test system of experiment [10] is SW-620 colon.
In experiment [11] the test system is MCF7 breast.
Experiment [12] relates to HCC-2998 colon.
The subject of experiment [13] is KM12 colon.
In experiment [14] the test system is RPMI-8226 leukemia.
Experiment [15] deals with SK-OV-3 ovarian.
For experiment [16], the system named is HCT-116 colon.
Experiment [17] relates to BT-549 breast.

Turning to `CCCCCCCCCCCCOc1ccccc1C=O`, the growth in experiment [1] is 94.6% (inactive); in experiment [2] it was 101% (inactive); in [3], 86.5% (inactive); in experiment [4], 112% (inactive); in experiment [5], 108% (inactive); in experiment [6], 97% (inactive). Moreover, the growth is 102% (inactive) in experiment [7]; 100% (inactive) in experiment [8]; 98.3% (inactive) in experiment [9]; 101% (inactive) in [10]; 81.7% (inactive) in experiment [11]; 90.2% (inactive) in experiment [12]. In addition, the growth in experiment [13] is 102% (inactive).

Take `O=C(Oc1cccc(OC(=O)c2ccccc2)c1)c1ccccc1`: the growth is 69.9% (inactive) and 104% (inactive) in [14]; 110% (inactive) in experiment [1]; 92.7% (inactive) and 102% (inactive) in [2]; 97.3% (inactive) and 92.1% (inactive) in experiment [3]; 126% (inactive) and 97.4% (inactive) in experiment [15]; 109% (inactive) in experiment [4]. Also, the growth is 76.3% (inactive) and 101% (inactive) in [5]; 78.4% (inactive) and 102% (inactive) in [6]; 95.5% (inactive) and 97.7% (inactive) in experiment [7]; 102% (inactive) in experiment [8]; 113% (inactive) and 99.8% (inactive) in experiment [9]; 85.8% (inactive) and 103% (inactive) in [10]. The growth in experiment [11] was 78.7% (inactive) and 107% (inactive); in [16], 89.2% (inactive) and 93.9% (inactive); in experiment [12], 96.3% (inactive) and 102% (inactive); in experiment [13], 87.9% (inactive).

As to `CN(C)c1ccc(/C=N/n2c(-c3ccccc3)nc3ccccc3c2=O)cc1`, in [11], the growth was 40.4% [100 µM] (inactive) and 21.1% [100 µM] (inactive).

Consider `CCN1CCN(CCNc2nccc(-c3c(-c4cccc(O)c4)nc4sccn34)n2)S1(=O)=O`, for which the growth is 90% (inactive) and 68.3% (inactive) in experiment [1]; 87.2% (inactive) and 95.5% (inactive) in [2]; 106% (inactive) and 77.7% (inactive) in experiment [3]; 38.4% (inactive) and 39.1% (inactive) in [15]; 54% (inactive) and 57.5% (inactive) in experiment [4]; 92.9% (inactive) and 86.7% (inactive) in [5]. The growth in experiment [6] is 78% (inactive); in experiment [7], 102% (inactive) and 103% (inactive); in experiment [8] it was 76.7% (inactive) and 72.5% (inactive); in [17], 72% (inactive) and 83.8% (inactive); in experiment [9], 20% (inactive) and 11% (inactive); in experiment [10] it was 107% (inactive) and 101% (inactive). Further, the growth is 86.8% (inactive) and 83.6% (inactive) in experiment [11]; 53.5% (inactive) and 47.7% (inactive) in experiment [16]; 111% (inactive) and 97.1% (inactive) in [12]; 52.4% (inactive) and 68.9% (inactive) in [13].

As to `O=C(O)c1cc(C(=O)O)cc([N+](=O)[O-])c1`, the growth in [14] was 108% (inactive); in experiment [1], 106% (inactive); in experiment [2], 105% (inactive); in [3], 108% (inactive); in [4], 108% (inactive); in experiment [5], 111% (inactive). Further, the growth in experiment [6] is 112% (inactive); in experiment [7], 106% (inactive); in experiment [17] it was 102% (inactive); in [9] it was 99% (inactive); in experiment [10] it was 107% (inactive); in experiment [16] it was 101% (inactive). Further, in experiment [13], the growth is 109% (inactive).

Take `CC(/C=N/N1C(=O)c2ccccc2C1=O)c1ccccc1` (centres undefined): the growth in [14] is 97.9% (inactive); in [1] it was 101% (inactive); in [2] it was 103% (inactive); in experiment [3], 112% (inactive); in [15], 108% (inactive); in experiment [4], 98.6% (inactive). In addition, the growth in experiment [5] is 113% (inactive); in experiment [6], 119% (inactive); in experiment [7] it was 113% (inactive); in experiment [8], 98.7% (inactive); in experiment [17], 113% (inactive); in [9], 91.6% (inactive). Also, the growth is 106% (inactive) in [10], 97.5% (inactive) in [11] and 113% (inactive) in [13].

`O=c1c2ccccc2nc2n1Cc1nc3ccccc3c(=O)n1C2`: the growth in experiment [14] is 93% (inactive) and 102% (inactive); in experiment [1], 112% (inactive) and 110% (inactive); in experiment [2], 101% (inactive) and 102% (inactive); in experiment [3] it was 95.2% (inactive) and 108% (inactive); in experiment [4] it was 88% (inactive) and 106% (inactive); in [5], 92.6% (inactive) and 112% (inactive). For the same compound, the growth is 91.7% (inactive) and 114% (inactive) in experiment [6]; 102% (inactive) and 105% (inactive) in [7]; 106% (inactive) and 108% (inactive) in experiment [8]; 89.8% (inactive) and 94.1% (inactive) in experiment [17]; 93.5% (inactive) and 101% (inactive) in experiment [9]; 97.3% (inactive) and 103% (inactive) in [10]. For the same compound, the growth in experiment [11] was 84.5% (inactive) and 97.9% (inactive); in experiment [16], 111% (inactive) and 94.6% (inactive); in [12], 106% (inactive) and 104% (inactive); in experiment [13], 99.6% (inactive) and 101% (inactive).

In the case of `COC(=O)C(/C(=N/NC(N)=O)C(=O)Nc1ccc(C)cc1)c1nc2ccc([N+](=O)[O-])cc2[nH]c1=O` (centres undefined), the growth in [11] is 68.7% [100 µM] (inactive) and 41.2% [100 µM] (inactive).

In the case of `CC1CCCc2sc3nc(NNC(=O)c4cnccn4)n(-c4ccccc4)c(=O)c3c21` (centres undefined), the growth in experiment [14] was 24.4% (inactive) and 11.4% (inactive); in [1], 12% (inactive) and 9.28% (active); in [2], 29.6% (inactive) and 36.6% (inactive); in experiment [3] it was -3.93% (active) and -20.4% (active); in experiment [15], 17% (inactive) and -9.04% (active); in experiment [4], 16.9% (inactive) and 14.1% (inactive). The growth in experiment [5] is 0.919% (active) and -3.1% (active); in experiment [6] it was 49.1% (inactive) and 38.1% (inactive); in experiment [7], 3.02% (active) and 5.41% (active); in experiment [8], 10.9% (inactive) and 3.31% (active); in experiment [9] it was 27.9% (inactive) and 21.5% (inactive); in [10] it was 23.7% (inactive) and 19.7% (inactive). Further, the growth in experiment [11] is 6.57% (active) and 0.695% (active); in [16] it was 7.09% (active) and -13.3% (active); in [12] it was 34.2% (inactive) and 40.9% (inactive); in [13], 20% (inactive) and 19.2% (inactive).

With `CCC(C)C1(O)OC2CC3(C)OC(=CC3=O)/C(C)=C\C3OC(=O)C1(C)C32` (centres undefined), the growth in [11] was -50% [100 µM] (active) and -100% [100 µM] (active).

On to `NC(=O)NO`, for which the growth in experiment [14] was 98.8% (inactive) and 42.1% (inactive); in experiment [1], 99.8% (inactive); in [2], 108% (inactive) and 45.8% (inactive); in experiment [3], 105% (inactive) and 59.5% (inactive); in [4] it was 104% (inactive) and 47% (inactive); in experiment [5] it was 110% (inactive) and 70.1% (inactive). Further, the growth is 109% (inactive) and -24.6% (active) in experiment [6]; 99.4% (inactive) and 87.4% (inactive) in [7]; 107% (inactive) and 46.6% (inactive) in experiment [8]; 110% (inactive) and 41.5% (inactive) in [17]; 98.5% (inactive) and 74.4% (inactive) in experiment [9]; 105% (inactive) and 78.4% (inactive) in experiment [10]. The growth in [11] was 96.9% (inactive) and 65.2% (inactive); in experiment [16], 109% (inactive) and 67.6% (inactive); in experiment [12] it was 111% (inactive) and 73.1% (inactive); in experiment [13], 100% (inactive) and 67.8% (inactive).
